In PubChem BioAssay (NCATS):
“And” between values parts separate entries of the source, which are not always exact repeats. Equal entries are not always repeated. Results filed as inconclusive are left out. A number with no mark means an inactive call. The source made the active and inactive calls. The call rests on the fitted dose curve; in most records, active means well fitted curve in the direction sought with a large enough effect; inconclusive means small, poorly fitted or top-dose-only effect, or another doubt; inactive means no such curve, though single readings can be large; an effect the other way counts as inactive or inconclusive.

target: Furin (Homo sapiens) (UniProt P09958); test: Furin counterscreen qHTS for Zika virus inhibitors (AID 1347149); settings: furin enzymatic counterscreen, fluorogenic substrate; series mostly up to 57.5 µM; activity change, negative = inhibition: at the top concentration; further: nearly all actives have a fitted effect of over 70% in size;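 on activity change, negative = inhibition: purified recombinant full-length human furin enzyme at 5 nM; fluorescence gain from furin cutting a BOC-RVRR-AMC peptide substrate over 15 min; top concentration of the series differs between compounds; plate controls were no-inhibitor control for no effect and no-enzyme control for full effect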
Sequence (P09958 whole entry, looked up): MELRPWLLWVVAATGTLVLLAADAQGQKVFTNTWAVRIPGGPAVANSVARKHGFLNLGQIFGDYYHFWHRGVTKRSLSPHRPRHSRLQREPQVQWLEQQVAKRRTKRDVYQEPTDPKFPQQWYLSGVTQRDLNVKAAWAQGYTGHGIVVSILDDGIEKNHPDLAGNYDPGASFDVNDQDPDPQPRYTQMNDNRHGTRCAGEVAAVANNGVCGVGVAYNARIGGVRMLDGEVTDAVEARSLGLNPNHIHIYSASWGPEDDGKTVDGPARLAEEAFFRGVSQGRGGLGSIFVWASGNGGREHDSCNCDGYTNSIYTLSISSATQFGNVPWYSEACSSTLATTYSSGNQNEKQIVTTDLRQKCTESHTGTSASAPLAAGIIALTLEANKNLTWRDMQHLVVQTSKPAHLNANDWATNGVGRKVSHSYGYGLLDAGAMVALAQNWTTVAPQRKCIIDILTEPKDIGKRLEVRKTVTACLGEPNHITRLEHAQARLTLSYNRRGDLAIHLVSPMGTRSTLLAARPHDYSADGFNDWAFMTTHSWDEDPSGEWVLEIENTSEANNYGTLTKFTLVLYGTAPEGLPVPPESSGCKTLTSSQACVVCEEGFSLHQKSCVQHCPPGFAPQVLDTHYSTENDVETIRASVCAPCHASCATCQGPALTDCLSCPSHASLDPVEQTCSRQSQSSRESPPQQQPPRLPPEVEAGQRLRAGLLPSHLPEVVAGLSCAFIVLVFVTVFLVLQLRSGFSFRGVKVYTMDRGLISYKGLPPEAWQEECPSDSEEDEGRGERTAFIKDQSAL
How it was run: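 Counterscreen measures cleavage of 2 microM BOC-RVRR-AMC, below its ~15 microM Km, by 5 nM full-length human furin at pH 7.0 after a 15-min compound preincubation. Inhibition derives from the 15-min fluorescence increase at 37C.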
Potency means the concentration at half of the fitted maximal effect.

Compound	Potency	activity change, negative = inhibition
O=C1C(I)=CC(=C(c2cc(I)c(O)c(I)c2)c2ccccc2C(=O)O)C=C1I	18.7 µM (active)	–
O=[N+]([O-])c1c(Cl)c(Cl)cc(Cl)c1Cl	–	9.5% [at 192 µM]
O=C(O)c1cc(Oc2ccc(C(F)(F)F)cc2Cl)ccc1[N+](=O)[O-]	–	5.13% [at 114 µM]
CC1=C(O)C(=O)C=C2C1=CC=C1[C@@]2(C)CC[C@@]2(C)[C@@H]3C[C@](C)(C(=O)O)CC[C@]3(C)CC[C@]12C	–	6.15%
CC(=O)N(C)c1cccc(-c2ccnc3c(C(=O)c4cccs4)cnn23)c1	24.1 µM (active)	–
C=CCN1CC[C@]23CCCCC2[C@H]1Cc1ccc(O)cc13 (stereo partly drawn)	–	-0.637%
Nc1c(Cl)c(Cl)c(Cl)c(Cl)c1Cl	–	4.23% [at 192 µM]

test system: Zika virus NS2B-NS3 protease (unlinked); test: Optimization of GU AMC qHTS for Zika virus inhibitors: Unlinked NS2B-NS3 protease assay (AID 1347151); settings: recombinant ZIKV NS2B-NS3 protease, fluorogenic AMC substrate; series mostly up to 52.5 µM; activity change, negative = inhibition: at the top concentration; further: nearly all actives have a fitted effect of over 80% in size;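 on activity change, negative = inhibition: 0% = no-inhibitor control and -100% = no-enzyme control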
How it was run: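 Noncovalent complex of NS2B hydrophilic domain and NS3 protease domain, 25 nM final, in 10 mM Tris-HCl pH 8.0, 0.01% Tween 20. AMC fluorescence change over 15 min at room temperature was fitted to a 4-parameter Hill equation.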

Compound	Potency	activity change, negative = inhibition [%]
C[N+]1(C)C2CCC1CC(OC(=O)C(CO)c1ccccc1)C2 (stereo not drawn)	inactive	–
CNCCc1c[nH]c2ccc(O)cc12	–	-4.14
CN1C2CCC1CC(OC(=O)c1cc(Cl)cc(Cl)c1)C2 (stereo not drawn)	–	10.2
Cn1cnc(CCN)c1	–	2.73
CS(=N)(=O)CC[C@H](N)C(=O)O (stereo partly drawn)	–	-2.43
C[C@@H]1O[C@H](C[N+](C)(C)C)C[C@H]1O	–	0.177
NC(=O)CN1CC(O)CC1=O (stereo not drawn)	–	0.978
CC(C)NC(C)Cc1ccc(I)cc1 (stereo not drawn)	–	-2.59
COc1cc(C(O)CN)ccc1O (stereo not drawn)	–	0.979
O=C(O)CC[N+](=O)[O-]	–	3.26
C[C@]12CCC3C(CC[C@H]4C[C@H](O)CC[C@]34C)C1CC[C@@H]2C(=O)CO (stereo partly drawn)	–	4.03
NC1CC1c1ccccc1 (stereo not drawn)	–	0.248
CNCCc1ccc(O)c(O)c1	–	22
C[N+](C)(C)CC(=O)O	–	2.31
C[C@]12N[C@H](Cc3ccccc31)c1ccccc12	–	3.07
NC(CCP(=O)(O)O)C(=O)O (stereo not drawn)	–	-1.93
CN[C@@H]1C[C@@H](c2ccc(Cl)c(Cl)c2)c2ccccc21	–	26.2
COc1ccc2c(c[n+](C)c3c4cc5c(cc4ccc23)OCO5)c1OC	29.9 µM (active)	–
CC(=O)[C@H]1CCC2C3CC[C@H]4C[C@H](O)CC[C@]4(C)C3CC[C@@]21C (stereo partly drawn)	–	-6.73
C=CCN1CC[C@]23CCCCC2[C@H]1Cc1ccc(O)cc13 (stereo partly drawn)	–	-7.4
CC(C)Oc1cccnc1N(C)C1CCN(Cc2ccccc2)CC1	29.9 µM (active)	–
CC(Cc1ccc(O)cc1)NCC(O)c1cc(O)cc(O)c1 (stereo not drawn)	–	-4.93
CCCCc1ccc(C(=O)O)nc1	–	2.99
CCCN1CCC[C@H](c2cccc(O)c2)C1	–	1.63
c1ccc(C2(c3ccccc3)CC2C2=NCCN2)cc1 (stereo not drawn)	–	0.88
O=C(O)[C@@H]1CCN1	–	-0.605
NC(N)=NOCCC(N)C(=O)O (stereo not drawn)	–	3.52
Oc1ccc2c3c1O[C@H]1c4[nH]c5c(c4C[C@@]4(O)[C@@H](C2)N(CC2CC2)CC[C@]314)C[C@@]1(O)[C@H]2Cc3ccc(O)c4c3[C@@]1(CCN2CC1CC1)[C@H]5O4	–	7.36

test system: Zika virus NS2B-NS3 protease; test: Primary screen GU AMC qHTS for Zika virus inhibitors (AID 1347154); settings: Zika NS2B-NS3 unlinked protease, AMC fluorogenic substrate; series mostly up to 54.1 µM; activity change, negative = inhibition: at the top concentration; further: nearly all actives have a fitted effect of over 70% in size;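 on activity change, negative = inhibition: 0% = no-inhibitor control and -100% = no-enzyme control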
How it was run: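 Unlinked Zika NS2B hydrophilic domain/NS3 protease domain noncovalent complex (25 nM final) in 10 mM Tris-HCl pH 8.0, 0.01% Tween 20, with AMC peptide substrate. Fluorescence (ex 340, em 450 nm) change over 15 min, room temperature; percent inhibition fitted to 4-parameter Hill equation.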

Compound	Potency	activity change, negative = inhibition
O=C1C(I)=CC(=C(c2cc(I)c(O)c(I)c2)c2ccccc2C(=O)O)C=C1I	12.8 µM (active)	–
O=[N+]([O-])c1c(Cl)c(Cl)cc(Cl)c1Cl	–	0.484% [at 104 µM]
O=C(O)c1cc(Oc2ccc(C(F)(F)F)cc2Cl)ccc1[N+](=O)[O-]	–	-5.34%
NC1CC1c1ccccc1 (stereo not drawn)	–	-13.3%
NC(CCP(=O)(O)O)C(=O)O (stereo not drawn)	–	13.1%
CC(=O)N(C)c1cccc(-c2ccnc3c(C(=O)c4cccs4)cnn23)c1	21.5 µM (active)	–
CC(Cc1ccc(O)cc1)NCC(O)c1cc(O)cc(O)c1 (stereo not drawn)	–	-3.56%
Nc1c(Cl)c(Cl)c(Cl)c(Cl)c1Cl	–	-2.79% [at 104 µM]
Oc1ccc2c3c1O[C@H]1c4[nH]c5c(c4C[C@@]4(O)[C@@H](C2)N(CC2CC2)CC[C@]314)C[C@@]1(O)[C@H]2Cc3ccc(O)c4c3[C@@]1(CCN2CC1CC1)[C@H]5O4	inactive	–

test system: not listed separately; test: Confirmatory screen GU Rhodamine qHTS for Zika virus inhibitors qHTS (AID 1347157); settings: purified enzyme assay, Rhodamine110 substrate fluorescence, 15 min; series mostly up to 229 µM; activity change, negative = inhibition: at the top concentration; further: nearly all actives have a fitted effect of over 70% in size;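 on activity change, negative = inhibition: plate controls were no-inhibitor wells for no effect and no-enzyme wells for full effect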
How it was run: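 Percent inhibition derives from the 15-min fluorescence change (ex 480, em 540 nm), normalized to no-enzyme and no-inhibitor wells. Reactions contained 25 nM NS2B-NS3 complex and 1.5 microM substrate in 10 mM Tris-HCl pH 8.0.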

Compound	Potency	activity change, negative = inhibition [%]
O=C1C(I)=CC(=C(c2cc(I)c(O)c(I)c2)c2ccccc2C(=O)O)C=C1I	2.82 µM (active)	–
O=[N+]([O-])c1c(Cl)c(Cl)cc(Cl)c1Cl	–	13.6
Nc1c(Cl)c(Cl)c(Cl)c(Cl)c1Cl	–	9.73

test system: not listed separately; test: Confirmatory screen NINDS Rhodamine qHTS for Zika virus inhibitors (AID 1347161); settings: purified enzyme assay, Rhodamine110 substrate fluorescence, 15 min; series mostly up to 228 µM; activity change, negative = inhibition: at the top concentration; further: nearly all actives have a fitted effect of over 60% in size;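 on activity change, negative = inhibition: purified Zika NS2B-NS3 protease with linked NS2B cofactor domain and Rhodamine110 peptide substrate; plate controls were no-inhibitor control for no effect and no-enzyme control for full effect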
How it was run: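 Rhodamine110-peptide cleavage (1.5 µM substrate) by 25 nM linked NS2B-NS3 enzyme at pH 8.0 (Tris, Tween 20), after 15 min RT preincubation with compounds; 15-min fluorescence change normalized to controls and Hill-fitted.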

Compound	Potency	activity change, negative = inhibition
O=C1C(I)=CC(=C(c2cc(I)c(O)c(I)c2)c2ccccc2C(=O)O)C=C1I	2.51 µM (active)	–
O=[N+]([O-])c1c(Cl)c(Cl)cc(Cl)c1Cl	–	-1.3%
CC1=C(O)C(=O)C=C2C1=CC=C1[C@@]2(C)CC[C@@]2(C)[C@@H]3C[C@](C)(C(=O)O)CC[C@]3(C)CC[C@]12C	5.53 µM (active) and 2.77 µM (active)	–
CC(=O)N(C)c1cccc(-c2ccnc3c(C(=O)c4cccs4)cnn23)c1	–	-27.1% [at 114 µM]
CC(C)Oc1cccnc1N(C)C1CCN(Cc2ccccc2)CC1	–	-16.3% [at 114 µM]
Nc1c(Cl)c(Cl)c(Cl)c(Cl)c1Cl	–	8.56%
